From PubChem BioAssay (NCATS)
Results filed as inconclusive are left out. Calls of active or inactive are those of the source. Calls come from the whole dose curve; as a rule, active = well fitted curve in the direction sought with a large enough effect; inconclusive = small, poorly fitted or top-dose-only effect, or another doubt; inactive = no such curve, though single readings can be large; an effect the other way counts as inactive or inconclusive.

How the values were obtained:
NIH3T3 = experiment: Cytotoxic Profiling of Annotated Libraries Using Quantitative High-Throughput Screening (AID 1296008); conditions: Five cell lines viability, CellTiter-Glo ATP luminescence, 48-72 h; max response: stronger effect = lower value; note: nearly all actives have a fitted effect of over 60% in size
How it was run: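 Cells exposed to compounds for 48 or 72 hr at 37 degrees Celsius. Viability read as ATP-coupled luminescence with CellTiter-Glo after 10 min at room temperature.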

MKL-1 = experiment: qHTS assay to identify novel small-molecules to repurpose for Merkel cell carcinoma treatment (AID 1296009); conditions: MCC and control cell lines, CellTiter-Glo viability, 72 h; series mostly up to 46 µM; note: nearly all actives have a fitted effect of over 60% in size
How it was run: (§1)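 Dose-response viability screen; 72 hr exposure at 37 degree celsius; CellTiter-Glo added, 10 min room temperature, luminescence read; RLUs scaled between no-cell and DMSO wells.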

MKL-2 = experiment: as above; conditions: MCC and control cell lines, CellTiter-Glo viability, 72 h; series mostly up to 46 µM
How it was run: as §1

WaGa = experiment: as above; conditions: MCC and control cell lines, CellTiter-Glo viability, 72 h; series mostly up to 46 µM
How it was run: as §1

C33A = experiment: Primary qHTS to identify gynecologic anti-cancer compounds using libraries of approved drugs and bioactive compounds (AID 1345084); conditions: Gynecologic cancer cell panel viability, ATPlite luminescence, 48 h; series mostly up to 57.5 µM; note: nearly all actives have a fitted effect of over 55% in size
How it was run: (§2)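 Cytotoxicity screen measuring ATP content by luciferase luminescence. Each compound is applied at five concentrations for 48 h at 37 C with 5% CO2.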

CAOV3 = experiment: as above; conditions: Gynecologic cancer cell panel viability, ATPlite luminescence, 48 h; series mostly up to 57.5 µM
How it was run: as §2

CASKI = experiment: as above; conditions: Gynecologic cancer cell panel viability, ATPlite luminescence, 48 h; series mostly up to 57.5 µM
How it was run: as §2

Es-2 = experiment: as above; conditions: Gynecologic cancer cell panel viability, ATPlite luminescence, 48 h; series mostly up to 57.5 µM
How it was run: as §2

HeLa = experiment: as above; conditions: Gynecologic cancer cell panel viability, ATPlite luminescence, 48 h; series mostly up to 57.5 µM
How it was run: as §2

JEG-3 = experiment: as above; conditions: Gynecologic cancer cell panel viability, ATPlite luminescence, 48 h; series mostly up to 57.5 µM
How it was run: as §2

OV90 = experiment: as above; conditions: Gynecologic cancer cell panel viability, ATPlite luminescence, 48 h; series mostly up to 57.5 µM
How it was run: as §2

PA-1 = experiment: as above; conditions: Gynecologic cancer cell panel viability, ATPlite luminescence, 48 h; series mostly up to 57.5 µM
How it was run: as §2

SKOV3 = experiment: as above; conditions: Gynecologic cancer cell panel viability, ATPlite luminescence, 48 h; series mostly up to 57.5 µM
How it was run: as §2

HACAT = experiment: qHTS assay to identify novel small-molecules to repurpose for Merkel cell carcinoma treatment (AID 1296009); conditions: MCC and control cell lines, CellTiter-Glo viability, 72 h; at 44.8 µM (top of the series) unless noted; note: nearly all actives have a fitted effect of over 60% in size
How it was run: as §1

MCC-13 = experiment: as above; conditions: MCC and control cell lines, CellTiter-Glo viability, 72 h; series mostly up to 46 µM
How it was run: as §1

MCC-26 = experiment: as above; conditions: MCC and control cell lines, CellTiter-Glo viability, 72 h; series mostly up to 46 µM
How it was run: as §1

UISO = experiment: as above; conditions: MCC and control cell lines, CellTiter-Glo viability, 72 h; series mostly up to 46 µM
How it was run: as §1

Hek293T [1] = experiment: Primary qHTS to identify gynecologic anti-cancer compounds using libraries of approved drugs and bioactive compounds (AID 1345084); conditions: Gynecologic cancer cell panel viability, ATPlite luminescence, 48 h, control line for the selectivity index; series mostly up to 57.5 µM; note: nearly all actives have a fitted effect of over 55% in size
How it was run: as §2

HEK293T [2] = experiment: qHTS assay to identify novel small-molecules to repurpose for Merkel cell carcinoma treatment (AID 1296009); conditions: MCC and control cell lines, CellTiter-Glo viability, 72 h; at 44.8 µM (top of the series) unless noted; note: nearly all actives have a fitted effect of over 60% in size
How it was run: as §1
% is set by controls: 0 for no effect and ±100 for the full control effect; potency is the fitted concentration of half-maximal effect.

C=C(CC)C(=O)c1ccc(OCC(=O)O)c(Cl)c1Cl
inactive: max response (NIH3T3) -16.2% | Potency (C33A) | Potency (CAOV3) | Potency (CASKI) | Potency (Es-2) | Potency (HeLa) | Potency (JEG-3) | Potency (OV90) | Potency (PA-1) | Potency (SKOV3)
active: Potency (MKL-1) 8.41 µM | Potency (MKL-2) 15 µM | Potency (WaGa) 13.3 µM

Cc1c(C)n(Cc2ccccc2)c2ccc(C(=O)OCCN(C)C)cc12
inactive: outcome (HACAT) | Potency (MCC-13) | Potency (MCC-26) | Potency (MKL-1) | Potency (UISO) | Potency (WaGa) | Potency (C33A) | Potency (CASKI) | Potency (Es-2) | Potency (HeLa) | Potency (Hek293T [1]) | Potency (JEG-3) | Potency (OV90)

CC(=O)c1ccc2c(c1)N(CCCN1CCC(CCO)CC1)c1ccccc1S2
active: Potency (MKL-2) 21.1 µM
inactive: outcome (HACAT) | Potency (MCC-13) | Potency (MCC-26) | Potency (MKL-1) | Potency (C33A) | Potency (Es-2) | Potency (HeLa) | Potency (Hek293T [1]) | Potency (JEG-3) | Potency (SKOV3)

NC(=O)C(=O)N/N=C/c1ccc([N+](=O)[O-])o1
active: Potency (MKL-1) 26.6 µM | Potency (MKL-2) 7.5 µM | Potency (UISO) 29.9 µM | Potency (WaGa) 15 µM
inactive: outcome (HACAT) | Potency (MCC-13) | Potency (MCC-26) | Potency (C33A) | Potency (CAOV3) | Potency (CASKI) | Potency (Es-2) | Potency (HeLa) | Potency (Hek293T [1]) | Potency (JEG-3) | Potency (OV90) | Potency (PA-1) | Potency (SKOV3)

Nc1ccc(C(=O)O)cc1
inactive: outcome (HACAT) | outcome (HEK293T [2]) | Potency (MCC-13) | Potency (MKL-1) | Potency (MKL-2) | Potency (UISO) | Potency (WaGa) | Potency (C33A) | Potency (CAOV3) | Potency (CASKI) | Potency (Es-2) | Potency (HeLa) | Potency (Hek293T [1]) | Potency (JEG-3) | Potency (OV90) | Potency (PA-1) | Potency (SKOV3)

CN1CCN(CCCN2c3ccccc3Sc3ccc(S(=O)(=O)N(C)C)cc32)CC1
inactive: outcome (HACAT) | Potency (MCC-13) | Potency (UISO) | Potency (C33A) | Potency (CAOV3) | Potency (CASKI) | Potency (Es-2) | Potency (HeLa) | Potency (Hek293T [1]) | Potency (JEG-3) | Potency (SKOV3)

C[C@]12C=CC(=O)C=C1CC[C@@H]1[C@@H]2[C@@H](O)C[C@@]2(C)[C@H]1CC[C@]2(O)C(=O)CO
inactive: outcome (NIH3T3) | Potency (C33A) | Potency (CAOV3) | Potency (CASKI) | Potency (Es-2) | Potency (HeLa) | Potency (Hek293T [1]) | Potency (JEG-3) | Potency (OV90) | Potency (SKOV3)

c1ccc(CNCCNCc2ccccc2)cc1
inactive: outcome (HACAT) | Potency (MCC-13) | Potency (MCC-26) | Potency (MKL-1) | Potency (UISO) | Potency (WaGa) | Potency (C33A) | Potency (CAOV3) | Potency (CASKI) | Potency (Es-2) | Potency (HeLa) | Potency (Hek293T [1]) | Potency (JEG-3) | Potency (OV90) | Potency (PA-1) | Potency (SKOV3)

COc1ccc(/C=C/C(=O)c2ccc(OC)cc2OC)cc1
active: Potency (MKL-2) 5.31 µM | Potency (SKOV3) 2.24 µM
inactive: max response (NIH3T3) -18.9% | Potency (Es-2) | Potency (HeLa) | Potency (Hek293T [1]) | Potency (JEG-3)

COc1c(C)c2c(c(O)c1C/C=C(\C)CCC(=O)O)C(=O)OC2
active: Potency (NIH3T3) 1.68 µM | Potency (WaGa) 0.531 µM | Potency (Es-2) 2.82 µM | Potency (PA-1) 282 nM
inactive: Potency (CAOV3) | Potency (JEG-3)

CCCCC1=NC2(CCCC2)C(=O)N1Cc1ccc(-c2ccccc2-c2nn[nH]n2)cc1
inactive: outcome (HACAT) | outcome (HEK293T [2]) | Potency (MCC-13) | Potency (MCC-26) | Potency (MKL-1) | Potency (MKL-2) | Potency (UISO) | Potency (WaGa) | Potency (C33A) | Potency (CAOV3) | Potency (CASKI) | Potency (Es-2) | Potency (HeLa) | Potency (Hek293T [1]) | Potency (JEG-3) | Potency (OV90) | Potency (PA-1)

CC1=C(C(=O)O)N2C(=O)[C@@H](NC(=O)[C@H](N)c3ccc(O)cc3)[C@H]2SC1
inactive: outcome (HEK293T [2]) | Potency (MCC-13) | Potency (MCC-26) | Potency (MKL-1) | Potency (MKL-2) | Potency (UISO) | Potency (WaGa) | Potency (C33A) | Potency (CAOV3) | Potency (CASKI) | Potency (Es-2) | Potency (HeLa) | Potency (Hek293T [1]) | Potency (JEG-3) | Potency (OV90) | Potency (PA-1) | Potency (SKOV3)

Oc1ccc(Cl)c2cccnc12
inactive: outcome (HACAT) | Potency (C33A) | Potency (CAOV3) | Potency (CASKI) | Potency (Es-2) | Potency (HeLa) | Potency (Hek293T [1]) | Potency (JEG-3) | Potency (OV90) | Potency (PA-1) | Potency (SKOV3)

CCCC(=O)Nc1ccc(OCC(O)CNC(C)C)c(C(C)=O)c1 (centres undefined)
inactive: outcome (HACAT) | Potency (MCC-13) | Potency (MCC-26) | Potency (MKL-1) | Potency (MKL-2) | Potency (UISO) | Potency (WaGa) | Potency (C33A) | Potency (CASKI) | Potency (Es-2) | Potency (HeLa) | Potency (Hek293T [1]) | Potency (JEG-3) | Potency (OV90) | Potency (PA-1) | Potency (SKOV3)

Oc1c(I)cc(Cl)c2cccnc12
inactive: outcome (HACAT) | Potency (CAOV3) | Potency (CASKI) | Potency (HeLa) | Potency (JEG-3)
active: Potency (MKL-2) 7.5 µM | Potency (UISO) 16.8 µM | Potency (WaGa) 23.7 µM

NCCCC[C@H](N[C@@H](CCc1ccccc1)C(=O)O)C(=O)N1CCC[C@H]1C(=O)O
inactive: outcome (HEK293T [2]) | Potency (MCC-13) | Potency (MCC-26) | Potency (MKL-1) | Potency (MKL-2) | Potency (UISO) | Potency (WaGa) | Potency (C33A) | Potency (CAOV3) | Potency (CASKI) | Potency (Es-2) | Potency (HeLa) | Potency (Hek293T [1]) | Potency (JEG-3) | Potency (OV90) | Potency (PA-1) | Potency (SKOV3)

Oc1c(I)cc(I)c2cccnc12
active: Potency (MKL-1) 18.8 µM | Potency (MKL-2) 11.9 µM
inactive: outcome (HACAT) | Potency (MCC-13) | Potency (C33A) | Potency (CAOV3) | Potency (CASKI) | Potency (HeLa) | Potency (Hek293T [1]) | Potency (JEG-3) | Potency (OV90) | Potency (SKOV3)
